Compound activity from PubChem.
CHRM1 agonist: human M1 muscarinic receptor agonism; P11229; CHO-K1 hM1, Fluo-8 calcium fluorescence, agonist mode; 0% DMSO, 100% acetylcholine EC100; activation, % at 3 µM; 0.33% of 360,000 active; AID 588814;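 active means activation above the run's mean compound activation plus 3 SD, cut at about 16% in these data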;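 further: peak over basal fluorescence ratio within a 140 s kinetic read after compound addition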
Target sequence (P11229 whole entry, looked up): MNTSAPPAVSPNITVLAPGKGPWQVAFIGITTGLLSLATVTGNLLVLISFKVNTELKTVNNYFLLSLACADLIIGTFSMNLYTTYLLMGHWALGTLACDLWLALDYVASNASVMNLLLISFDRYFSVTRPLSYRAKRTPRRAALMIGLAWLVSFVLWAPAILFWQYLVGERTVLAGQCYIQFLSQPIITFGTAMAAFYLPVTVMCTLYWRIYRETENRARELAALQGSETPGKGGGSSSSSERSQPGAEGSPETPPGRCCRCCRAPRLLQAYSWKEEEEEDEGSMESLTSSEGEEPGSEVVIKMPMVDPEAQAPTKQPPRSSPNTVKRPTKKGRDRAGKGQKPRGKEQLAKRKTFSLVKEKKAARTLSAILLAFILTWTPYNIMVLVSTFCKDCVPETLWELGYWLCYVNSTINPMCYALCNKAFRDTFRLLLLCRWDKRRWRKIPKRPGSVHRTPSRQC
M1 PAM: human CHRM1 positive allosteric modulation. P11229. CHO-K1 hM1, Fluo-8 calcium fluorescence, ACh EC20; 0% = ACh EC20, 100% = maximal ACh. activation, % at 3 µM. 0.088% of 360,000 active. AID 588819; in the data active means activation above about 19%, passing the limit was not always enough
M1 ag parental: nonselective activator or artifact in parental CHO-K1 cells | Fluo-8 calcium fluorescence; scaled to maximal ATP response, vehicle zero | activation, % at 3 µM | 0.48% of 360,000 active; in the data active means activation above about 15%;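 further: untransfected CHO-K1 host cells lacking M1 receptor as counterscreen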
M1 antag: blocks human M1 muscarinic receptor. 1.3% of 360,000 active. AID 588852. CHO-K1 hM1, Fluo-8 calcium fluorescence, ACh EC80 antagonist. P11229. inhibition, % at 3 µM;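 active means percent inhibition above its own plate's cutoff, namely the mean of that plate's compound wells plus 3 SD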;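 further: peak over basal fluorescence ratio during 140 s after agonist addition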
M1 PAM parental: M1 PAM counterscreen hit in parental CHO-K1 cells; ATP EC20, Fluo-8 calcium fluorescence; 0% at ATP EC20, 100% at ATP max; activation, % at 3 µM; 0.02% of 360,000 active;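 active means activation above the run cutoff, the mean activation of all test compounds plus 3 SD, cut at about 40% in these data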;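 further: peak over basal fluorescence ratio in a 140 s read after ATP addition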
CHO-K1 Ca antag: counter-screen for M1 antagonists: effect in parental CHO-K1 cells; ATP-induced calcium, Fluo-8 fluorescence; inhibition, % at 3 µM; 0.6% of 360,000 active; AID 602250;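 active means inhibition above a per-plate cutoff, the plate's mean sample inhibition plus 3 SD, cut at about 24% in these data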
Hits are given with their value. Most compounds without a hit are left out; they make up all but 2.4% or so of the library.

What do the screens show for `FC(F)(F)c1ccc(CN2C[C@@H]3C(c4ccc(C(F)(F)F)cc4)C4(c5cccnc5)CC3(C4)[C@H]2c2ccccc2)cc1` (some centres not stated)?
CHRM1 agonist: inactive; M1 PAM: inactive; M1 ag parental: inactive; M1 antag: inactive; M1 PAM parental: inactive; CHO-K1 Ca antag: inactive

Results for O=C(NCCCCCCCN1CCCCCCC1)C(C1CCCCC1)C1CCCCC1 ?
CHRM1 agonist: inactive; M1 PAM: inactive; M1 ag parental: inactive; M1 antag: 57; M1 PAM parental: inactive; CHO-K1 Ca antag: inactive

Results for CN1CCN(c2nc3c(c(=O)n(C)c(=O)n3C)n2Cc2ccccc2Cl)CC1 ?
CHRM1 agonist: inactive; M1 PAM: inactive; M1 ag parental: inactive; M1 antag: 57; M1 PAM parental: inactive; CHO-K1 Ca antag: inactive

Results for O=C(COc1ccc(Br)cc1CO)Nc1ccc(S(=O)(=O)N2CCCC2)cc1 ?
CHRM1 agonist: inactive; M1 PAM: inactive; M1 ag parental: inactive; M1 antag: 58; M1 PAM parental: inactive; CHO-K1 Ca antag: inactive

Results for CCN1C[C@@H]2[C@@H]3C(=O)N(Cc4ccccc4)C(=O)[C@@H]3[C@](CC)(C1=O)N2C(=O)c1ccc(F)cc1 ?
CHRM1 agonist: inactive; M1 PAM: inactive; M1 ag parental: inactive; M1 antag: inactive; M1 PAM parental: inactive; CHO-K1 Ca antag: inactive

Results for O=C(c1ccco1)N1CCN(C/C=C/c2ccccc2)CC1 ?
CHRM1 agonist: inactive; M1 PAM: inactive; M1 ag parental: inactive; M1 antag: inactive; M1 PAM parental: inactive; CHO-K1 Ca antag: inactive

How did CN(C)CCCNc1ncnc2c1c(-c1ccccc1)cn2-c1ccccc1 do in these assays?
CHRM1 agonist: inactive; M1 PAM: inactive; M1 ag parental: inactive; M1 antag: inactive; M1 PAM parental: inactive; CHO-K1 Ca antag: inactive

How did Cc1cc2c(cc1C)N(C(=O)CSC1=NCCS1)C(C)(C)c1ssc(=S)c1-2 do in these assays?
CHRM1 agonist: inactive; M1 PAM: inactive; M1 ag parental: inactive; M1 antag: 54; M1 PAM parental: inactive; CHO-K1 Ca antag: inactive

What do the screens show for `Nc1ccc2c3c(cccc13)-c1ccccc1-2`?
CHRM1 agonist: 36.8; M1 PAM: inactive; M1 ag parental: 35.4; M1 antag: 42.4; M1 PAM parental: inactive; CHO-K1 Ca antag: 37.5

Results for CCCN1C2CCCC1CC(NC(=O)c1ccccc1F)C2 (configuration not stated) ?
CHRM1 agonist: inactive; M1 PAM: inactive; M1 ag parental: inactive; M1 antag: inactive; M1 PAM parental: inactive; CHO-K1 Ca antag: inactive

What do the screens show for `Cc1ccc(-n2ncc3c(N4CCN(c5ccccc5)CC4)ncnc32)c(C)c1`?
CHRM1 agonist: inactive; M1 PAM: inactive; M1 ag parental: inactive; M1 antag: 24; M1 PAM parental: inactive; CHO-K1 Ca antag: inactive

Results for CCCCCN(C(=O)CCC(=O)OC(C)C(=O)NC1CCCCC1)c1c(N)n(CCCC)c(=O)[nH]c1=O (configuration not stated) ?
CHRM1 agonist: inactive; M1 PAM: inactive; M1 ag parental: inactive; M1 antag: inactive; M1 PAM parental: inactive; CHO-K1 Ca antag: inactive

Results for CCN(Cc1ccncc1)Cc1ccc(Br)cc1 ?
CHRM1 agonist: inactive; M1 PAM: inactive; M1 ag parental: inactive; M1 antag: inactive; M1 PAM parental: inactive; CHO-K1 Ca antag: inactive

What do the screens show for `COc1ccc(N2CCN(Cc3nc4c(c(=O)n(C)c(=O)n4C)n3CCc3ccccc3)CC2)cc1`?
CHRM1 agonist: inactive; M1 PAM: inactive; M1 ag parental: inactive; M1 antag: inactive; M1 PAM parental: inactive; CHO-K1 Ca antag: 27

What do the screens show for `CCCC[n+]1ccn(-c2nc3ccccc3nc2[N-]S(=O)(=O)c2ccc(C)cc2)c1`?
CHRM1 agonist: inactive; M1 PAM: inactive; M1 ag parental: inactive; M1 antag: inactive; M1 PAM parental: inactive; CHO-K1 Ca antag: inactive

What do the screens show for `O=C(c1ccc(Br)o1)N1CCN(c2ccc(F)cc2)CC1`?
CHRM1 agonist: inactive; M1 PAM: inactive; M1 ag parental: inactive; M1 antag: inactive; M1 PAM parental: inactive; CHO-K1 Ca antag: inactive

What do the screens show for `COc1ccc(OCC(=O)N2CCCC(Nc3ccc(C)c(C)c3)C2)cc1` (configuration not stated)?
CHRM1 agonist: inactive; M1 PAM: inactive; M1 ag parental: inactive; M1 antag: inactive; M1 PAM parental: inactive; CHO-K1 Ca antag: inactive

What do the screens show for `Cc1ccc(S(=O)(=O)NCc2ccc(C(=O)NCCN(Cc3ccccc3)C(C)C)cc2)cc1`?
CHRM1 agonist: inactive; M1 PAM: inactive; M1 ag parental: inactive; M1 antag: 68; M1 PAM parental: inactive; CHO-K1 Ca antag: inactive
